Shown are actives, neighbours in structure and some others; about 13% of the full set was active somewhere.
USP8 inh: blocks human USP8 ubiquitin-rhodamine cleavage. AID 1645853. purified USP8, Ub-rhodamine cleavage fluorescence, 30 min. inhibition, % at 20 µM. P40818. 47,000 tested, 4.2% active
Target sequence (P40818 whole entry, looked up): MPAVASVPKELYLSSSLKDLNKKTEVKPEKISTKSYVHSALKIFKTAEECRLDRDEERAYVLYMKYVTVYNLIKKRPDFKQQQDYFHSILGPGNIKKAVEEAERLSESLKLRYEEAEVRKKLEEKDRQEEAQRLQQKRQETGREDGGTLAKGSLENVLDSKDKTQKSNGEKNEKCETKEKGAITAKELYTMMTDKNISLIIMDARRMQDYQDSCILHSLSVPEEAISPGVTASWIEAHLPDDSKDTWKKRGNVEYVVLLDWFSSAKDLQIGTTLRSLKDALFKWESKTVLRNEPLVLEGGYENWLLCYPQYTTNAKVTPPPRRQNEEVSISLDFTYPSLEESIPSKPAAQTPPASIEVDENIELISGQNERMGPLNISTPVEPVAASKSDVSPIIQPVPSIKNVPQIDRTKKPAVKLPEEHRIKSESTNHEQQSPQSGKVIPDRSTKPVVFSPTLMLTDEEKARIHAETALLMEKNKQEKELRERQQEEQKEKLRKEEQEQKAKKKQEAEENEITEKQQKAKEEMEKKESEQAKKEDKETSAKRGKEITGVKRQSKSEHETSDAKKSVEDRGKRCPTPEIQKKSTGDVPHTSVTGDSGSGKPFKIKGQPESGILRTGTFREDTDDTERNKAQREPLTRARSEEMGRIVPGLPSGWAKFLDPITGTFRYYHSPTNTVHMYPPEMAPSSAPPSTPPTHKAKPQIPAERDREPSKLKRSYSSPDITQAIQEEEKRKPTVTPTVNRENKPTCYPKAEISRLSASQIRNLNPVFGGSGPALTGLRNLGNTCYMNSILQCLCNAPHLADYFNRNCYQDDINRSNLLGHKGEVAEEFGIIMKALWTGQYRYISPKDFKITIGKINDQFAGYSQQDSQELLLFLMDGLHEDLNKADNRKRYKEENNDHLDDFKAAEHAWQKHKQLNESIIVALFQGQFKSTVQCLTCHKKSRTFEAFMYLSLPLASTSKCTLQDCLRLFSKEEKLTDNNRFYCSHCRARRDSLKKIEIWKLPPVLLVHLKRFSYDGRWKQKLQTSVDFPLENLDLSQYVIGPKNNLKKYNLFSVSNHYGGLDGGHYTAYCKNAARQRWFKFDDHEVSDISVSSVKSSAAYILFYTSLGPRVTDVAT
USP28 inh: blocks human USP28 ubiquitin-rhodamine cleavage; purified USP28, Ub-rhodamine cleavage fluorescence, 30 min; inhibition, % at 25 µM; 47,000 tested, 3% active; AID 1645857
USP30 inh: inhibitors of human USP30 deubiquitinase | Q70CQ3 | inhibition, % at 25 µM | purified USP30, Ub-rhodamine cleavage fluorescence | 47,000 tested, 5.3% active | AID 1645860
USP17 inh: blocks human USP17 ubiquitin-rhodamine cleavage; A8MUK1; purified USP17, Ub-rhodamine cleavage fluorescence, 3 h; inhibition, % at 50 µM; 47,000 tested, 6.5% active
USP10 block: inhibitors of human USP10 deubiquitinase; purified USP10, Ub-rhodamine fluorescence, 60 min; Q14694; inhibition, % at 20 µM; 47,000 tested, 1.1% active
Hits are given with their value; . = inactive; / = not tested or not shown. Cut-off read from the data, not from the text of the source: active = inhibition above about 30%; inactive = the rest.

SMILES	USP8 inh	USP28 inh	USP30 inh	USP17 inh	USP10 block
COc1ccc(C)cc1NC(=O)C(OC(=O)c1cc(S(=O)(=O)N2CCOCC2)ccc1C)c1ccccc1 (stereo not drawn)	.	.	.	.	.
Cc1cccc2c(=O)[nH]c(CN3CCCC3c3ccc4c(c3)OCCCO4)nc12 (stereo not drawn)	.	.	.	.	.
CCOc1cc2c(cc1OCC)C(c1cc3c(cc1Br)OCO3)NCC2 (stereo not drawn)	.	.	.	.	.
Cc1nnc(-c2nnc(NCCC(C)C)c3ccccc23)o1	.	.	.	.	.
COc1ccccc1-c1noc(-c2nn(-c3ccc(C)c(C)c3)ccc2=O)n1	.	.	.	.	.
Oc1sc(C=Nc2ccc(F)cc2)c2ccccc12	68	.	.	.	.
O=C(COc1ccc(C(=O)OCc2csc(-c3ccccc3)n2)cc1)Nc1cccc(C(F)(F)F)c1	.	.	33	31	.
O=C(Cn1c(=O)n(CC(=O)NC2CCCC2)c(=O)c2ccccc21)Nc1ccc(Br)cc1	.	.	41	38	.
O=C(NC1CCS(=O)(=O)C1)c1ccc(N2CCOc3ccc(Cl)cc32)s1 (stereo not drawn)	.	.	.	40	.
O=C(Cc1c(F)cccc1Cl)Nc1ccc2c(c1)OCO2	.	.	.	.	.
Cc1cccc(CNS(=O)(=O)c2ccc3c(c2)NC(=O)CCS3)c1	.	.	.	.	.
O=c1[nH]c2c(cc1CNCCc1ccccc1)c(-c1ccc(F)cc1)nn2-c1ccccc1	65.8	.	.	/	.
COc1ccc(CN2CCc3c(nc(N4CCCC4)[nH]c3=O)C2)cc1	.	/	/	.	.
Cc1cc(C)c(NC(=O)CCC(=O)N2CCSc3ccccc32)c(C)c1	.	.	.	.	.
O=C(Nc1ccc(N2CCN(C3CCCCC3)C2=O)nc1)c1ccncc1	.	.	.	.	.
COc1ccc(Nc2nc(N3CCCC3)nc3c2cnn3C)cc1	.	.	39	49	.
Cc1ccc2nc(CCc3cccc(NC(=O)c4ccc(C#N)cc4)c3)[nH]c2c1	.	.	.	.	.
c1cncc(-c2cnc3sc(NCc4ccc5c(c4)OCO5)nn23)c1	36.6	86.9	100.7	61.1	30.4
CC(=O)c1cccc(NC(=O)C(C)OC(=O)c2cc3ccccc3[nH]2)c1 (stereo not drawn)	.	36	45	60	.
Cc1ccc(C(=O)N2CCOC(c3nc(C(C)(C)C)n[nH]3)C2)c(=O)[nH]1 (stereo not drawn)	.	.	.	.	.
O=C(Cn1c(=O)[nH]c2c(-c3ccccc3)c[nH]c2c1=O)N1CCCCCC1	46	.	.	.	.
COc1ccc2cc(C(=O)NCc3ccccn3)[nH]c2c1	.	.	.	.	.
CCc1nc(CN2C(=O)COc3cc(S(=O)(=O)N4CCCC4)c(Cl)cc32)no1	.	.	.	.	.
Cc1ccc(S(=O)(=O)c2nnn3c2nc(Nc2cccc(C)c2C)c2ccccc23)cc1	67	.	.	.	.
O=C(/C=C/c1ccc(OCc2cccc(Cl)c2)cc1)NC1CCCC1	.	.	.	36	.
SMILES	USP8 inh	USP28 inh	USP30 inh	USP17 inh	USP10 block
Cc1ccc(CSc2nc3c(c(N(C)C)n2)CCCC3)cc1	.	47	33	.	.
O=C(NCCN1CCOCC1)c1ccc(-n2cccn2)c(C#Cc2cccnc2)c1	.	.	.	.	.
Cc1ccccc1N1CC(c2nnc(NC(=O)CCCc3ccccc3)s2)CC1=O (stereo not drawn)	.	.	.	.	.
CC1CCN(c2nc(F)c3c(c2F)S(=O)(=O)CCN3CC2CCCO2)CC1 (stereo not drawn)	.	.	.	.	.
Nc1cc(C2CCN(C(=O)CCCc3ccccc3)CC2)no1	.	/	/	.	.
CC(C)C(=O)O[C@H]1[C@H](C)C(=O)O[C@@H](C)[C@@H](NC(=O)c2cccc(NC=O)c2O)C(=O)O[C@@H]1C	.	.	35	45	.
COc1cccc(OC)c1C(=O)NCCS(=O)(=O)N1CCN(c2ncccn2)CC1	.	.	.	.	.
Cc1ccc(N2CCCn3c2nc2c3c(=O)n(CCc3ccccc3)c(=O)n2C)cc1	.	.	31	.	.
Cn1cc(N2CCC3(CCN(C(=O)c4cccc(F)c4)CC3)C2=O)cn1	.	.	.	.	.
CCCCn1c(=O)c(CCC(=O)OCC(=O)Nc2ccc3c(c2)OCCO3)nc2ccccc21	.	62	.	.	.
CC(=O)Nc1c2sscc-2[nH]c1=O	.	.	70	.	.
CCOC(=O)N1CCN(C(=O)c2ccc(NCc3ccc(F)cc3)c(S(=O)(=O)Nc3cccc(C(F)(F)F)c3)c2)CC1	.	.	.	.	56
COc1ccccc1NC(=O)COc1ccccc1-c1nnc(-c2ccccc2)o1	.	.	.	.	.
O=C(/C=C/c1cn(CC(O)CN2CCOCC2)c2ccccc12)c1ccccc1 (stereo not drawn)	.	.	.	.	.
Cc1cc(C)nc(SCc2cc(=O)c(OC(=O)c3ccc(F)c(F)c3)co2)n1	34	.	.	.	.
O=C(Nc1cccc(Cl)c1)c1nc2c(s1)CCN(C(=O)c1cccnc1)CC2	.	.	.	.	.
CCCCC/C=C/c1c(O)cc(CC=C(C)C)c(O)c1C=O	.	.	.	.	.
CCc1nc2ccc(C(=O)Nc3nc(-c4ccc5c(c4)CCN5S(=O)(=O)c4ccccc4)c(C)s3)cc2nc1CC	.	.	.	32	.
O=C(COc1ccc(F)cc1)NCc1csc(-c2ccccc2)n1	.	.	.	.	.
CCOC(=O)C1CCN(C(=O)c2ccc(CNS(=O)(=O)c3ccc(OC)cc3)cc2)CC1	.	.	.	.	.
O=C(NC1CCCCC1)c1cccc(S(=O)(=O)N2CC(c3ccccc3)CC2=O)c1 (stereo not drawn)	.	.	31	.	.
COc1cccc(C(=O)Nc2cccc(-c3nc4cnccc4o3)c2)c1	.	/	/	55	.
Cc1cc(=O)n2[nH]c(CN(C(=O)c3ccccc3C)c3ccccc3)nc2n1	.	.	.	.	.
Cn1ncc2c1C(COCC1CC1)N(C(=O)c1cnccn1)CC2 (stereo not drawn)	.	.	.	.	.
Cc1ccc(C2N3CC4(C)CN2CC(c2ccccc2)(C3)C4=O)cc1 (stereo not drawn)	.	.	34	.	.
Cc1c(Cl)cccc1Nc1nc2c(S(=O)(=O)c3ccccc3)nnn2c2ccc(Cl)cc12	.	/	/	57	.
N#Cc1ccc(COc2ncnc3scc(-c4ccccc4)c23)cc1	.	35	.	.	.
O=C(COC(=O)c1ccc2[nH]c3c(c2c1)CCCC3)Nc1ccc2c(c1)OCO2	41	.	42	66	.

Source: PubChem BioAssay (Buhrlage Lab, Dana-Farber Cancer Institute and Novartis Institutes for BioMedical Research (Cambridge, Mass))
